Results on 28 compounds are retold here after PubChem BioAssay (NCATS).

Assay [1] has as its target Rap guanine nucleotide exchange factor 3 (Homo sapiens) (UniProt O95398). The assay can be described thus: Confirmatory qHTS for antagonist of cAMP-regulated guanine nucleotide exchange factor 3 (EPAC1) (AID 1645880). Further: nearly all actives have a fitted effect of over 55% in size. Further: potency means the concentration at half of the fitted maximal effect.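 On activity, negative = inhibition: plate controls were DMSO only for no effect and full effect of the ATA control for full effect.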 The following applies: EPAC1 Rap1B-BODIPY-GDP exchange, fluorescence; activity, negative = inhibition: at 115 µM (top of the series). The essentials: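 Nucleotide exchange uses 100 nM EPAC1, 250 nM RAP1B-BODIPY-GDP and 50 uM GDP, with compounds in a concentration-titration series. After 5 min at room temperature, fluorescence (480 nm ex/540 nm em) is read every 5 min for 30 min. Data are normalized to control ATA and DMSO.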
(In general: qHTS replaces the single test concentration by a dilution series.)

Assay [2] shares this target. The assay can be described thus: Confirmatory qHTS for agonist of cAMP-regulated guanine nucleotide exchange factor 3 (EPAC1) (AID 1645881).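 Further: EPAC1 catalysed release of BODIPY-GDP from Rap1B seen as fluorescence loss; 100% = effect of cAMP agonist control; nearly all actives have a fitted effect of over 75% in size.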
In assay [3] the target is Rap guanine nucleotide exchange factor 4 (Homo sapiens) (UniProt Q8WZA2). In words: Confirmatory qHTS for antagonist of cAMP-regulated guanine nucleotide exchange factor 4 (EPAC2) (AID 1645885). Further: nearly all actives have a fitted effect of over 25% in size. Further: potency means the concentration at half of the fitted maximal effect. On activity change, negative = inhibition: on the % scale 0 is the no-effect control and ±100 the full control effect.
Sequence of Rap guanine nucleotide exchange factor 4 (Homo sapiens) (Q8WZA2 whole entry, looked up): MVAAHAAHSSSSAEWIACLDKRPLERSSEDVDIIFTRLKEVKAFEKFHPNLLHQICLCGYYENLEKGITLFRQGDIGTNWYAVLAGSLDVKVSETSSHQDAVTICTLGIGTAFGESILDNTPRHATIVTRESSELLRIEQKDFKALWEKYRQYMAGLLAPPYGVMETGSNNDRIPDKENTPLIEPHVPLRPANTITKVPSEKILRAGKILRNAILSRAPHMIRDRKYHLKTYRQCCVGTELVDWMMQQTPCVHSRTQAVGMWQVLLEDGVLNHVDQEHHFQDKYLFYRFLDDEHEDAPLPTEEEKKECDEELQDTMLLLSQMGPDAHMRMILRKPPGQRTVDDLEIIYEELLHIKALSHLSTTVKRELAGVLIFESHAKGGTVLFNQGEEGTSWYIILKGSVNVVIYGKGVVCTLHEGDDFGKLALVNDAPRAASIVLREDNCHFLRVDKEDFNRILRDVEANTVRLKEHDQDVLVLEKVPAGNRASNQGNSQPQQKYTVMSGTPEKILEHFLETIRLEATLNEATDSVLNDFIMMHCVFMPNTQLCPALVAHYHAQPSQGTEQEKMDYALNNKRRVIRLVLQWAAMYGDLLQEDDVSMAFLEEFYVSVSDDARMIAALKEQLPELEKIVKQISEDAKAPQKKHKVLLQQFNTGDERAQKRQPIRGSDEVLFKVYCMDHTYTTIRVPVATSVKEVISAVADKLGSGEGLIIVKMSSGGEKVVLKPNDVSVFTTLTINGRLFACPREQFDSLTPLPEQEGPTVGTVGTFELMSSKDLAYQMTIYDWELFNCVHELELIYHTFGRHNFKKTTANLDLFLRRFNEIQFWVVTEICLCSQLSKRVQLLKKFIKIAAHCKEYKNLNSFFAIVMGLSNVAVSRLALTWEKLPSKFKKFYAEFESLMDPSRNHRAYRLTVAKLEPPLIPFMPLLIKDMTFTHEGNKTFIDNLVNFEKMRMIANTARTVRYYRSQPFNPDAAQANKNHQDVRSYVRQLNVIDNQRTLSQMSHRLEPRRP
In assay [4] the target is Rap guanine nucleotide exchange factor 3 (Homo sapiens) (UniProt O95398). In words: Counterscreen qHTS for antagonist of cAMP-regulated guanine nucleotide exchange factor 3 (EPAC1) (AID 1645888).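 Further: fluorescence loss as bound BODIPY-GDP is released from Rap1B; % of control where 0% means no effect.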 In a few lines:
(§1)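 Measured: fluorescence of BODIPY-GDP bound to Rap1B, which falls as exchange proceeds. Conditions include 50 uM competing GDP, 5 and 30 min reads, and a later cAMP challenge for antagonist detection.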
On the technique in general: A counterscreen serves to expose hits that act by an unwanted route or on another target.

Assay [5] shares this target. The assay can be described thus: Counterscreen qHTS for agonist of cAMP-regulated guanine nucleotide exchange factor 3 (EPAC1) (AID 1645889). Further: nearly all actives have a fitted effect of over 40% in size. Further: potency means the concentration at half of the fitted maximal effect. In a few lines: as §1
The target of assay [6] is Tumor susceptibility gene 101 protein (Homo sapiens) (UniProt Q99816). The assay can be described thus: qHTS Assay for Iinhibitors of HIV-1 Budding by Blocking the Interaction of PTAP/TSG101: Hit Validation (AID 651600). Further: potency means the concentration at half of the fitted maximal effect; nearly all actives have a fitted effect of over 70% in size. The essentials:
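Fluorescence polarization binding assay: Tsg101 binding domain (10 uM final) pre-dispensed with compounds, then FITC-labeled PTAP-motif peptide (50 nM final) added; 20 min at r.t. in HEPES pH 7.5 buffer with NaCl, Tween 20, EDTA, TCEP.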

Assay [7] addresses Tyrosyl-DNA phosphodiesterase 1 (Homo sapiens) (UniProt Q9NUW8). In words: Confirmation Assay for Inhibitors of Tyrosyl-DNA Phosphodiesterase (TDP1) (AID 489007). Further: potency means the concentration at half of the fitted maximal effect; nearly all actives have a fitted effect of over 40% in size. As to conditions: recombinant human TDP1 enzymatic activity, dose-response. The essentials: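 Confirmation of primary-screen follow-ups in a qHTS format. Substrate cleavage by Tdp1 (1 nM) of a 3'-phosphotyrosine-FITC, 5'-biotin oligo (15 nM) was monitored as decreased AlphaScreen signal after a 5 min room-temperature reaction.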

Assay [8] is described as follows: qHTS for Inhibitors of the vitamin D receptor (VDR): Hit Validation using a Texas Red Assay (AID 602201). Further: potency means the concentration at half of the fitted maximal effect. The essentials: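 Fluorescence polarization (Ex 595/Em 615 nm) of Texas Red (7 nM) with 1.5 uM VDR-LBD and LG19078 (final concentrations). Compounds were incubated for 2 hours at room temperature.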

Inconclusive results are not listed. A number with no mark means an inactive call. The source made the active and inactive calls. The call rests on the fitted dose curve; in most records, active means well fitted curve in the direction sought with a large enough effect; inconclusive means small, poorly fitted or top-dose-only effect, or another doubt; inactive means no such curve, though single readings can be large; an effect the other way counts as inactive or inconclusive.

Sequence of Rap guanine nucleotide exchange factor 3 (Homo sapiens) (O95398 whole entry, looked up): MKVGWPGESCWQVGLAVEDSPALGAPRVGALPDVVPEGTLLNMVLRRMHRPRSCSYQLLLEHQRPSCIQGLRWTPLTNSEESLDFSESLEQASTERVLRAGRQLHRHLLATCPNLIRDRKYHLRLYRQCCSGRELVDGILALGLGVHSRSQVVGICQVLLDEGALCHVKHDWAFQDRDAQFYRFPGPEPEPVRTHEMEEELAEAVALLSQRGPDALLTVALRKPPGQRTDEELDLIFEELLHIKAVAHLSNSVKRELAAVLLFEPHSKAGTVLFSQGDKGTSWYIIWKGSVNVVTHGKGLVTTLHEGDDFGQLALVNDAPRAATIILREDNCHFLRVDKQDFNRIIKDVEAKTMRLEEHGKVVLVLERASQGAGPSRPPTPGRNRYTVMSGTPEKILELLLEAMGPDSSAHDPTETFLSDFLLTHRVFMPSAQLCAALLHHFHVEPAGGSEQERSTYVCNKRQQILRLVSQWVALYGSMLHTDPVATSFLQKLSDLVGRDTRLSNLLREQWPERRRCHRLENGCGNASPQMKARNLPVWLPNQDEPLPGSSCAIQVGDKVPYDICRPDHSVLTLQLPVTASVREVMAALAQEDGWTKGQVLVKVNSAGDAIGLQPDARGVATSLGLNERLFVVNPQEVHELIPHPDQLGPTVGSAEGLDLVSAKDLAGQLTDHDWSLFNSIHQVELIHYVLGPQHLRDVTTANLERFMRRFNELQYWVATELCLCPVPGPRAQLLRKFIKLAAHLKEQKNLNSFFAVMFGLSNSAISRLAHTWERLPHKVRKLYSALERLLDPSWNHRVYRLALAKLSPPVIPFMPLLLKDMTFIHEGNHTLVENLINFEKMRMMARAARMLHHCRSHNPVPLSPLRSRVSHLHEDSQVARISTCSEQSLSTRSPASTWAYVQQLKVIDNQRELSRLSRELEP
Sequence of Tumor susceptibility gene 101 protein (Homo sapiens) (Q99816 whole entry, looked up, the tested form may be a part): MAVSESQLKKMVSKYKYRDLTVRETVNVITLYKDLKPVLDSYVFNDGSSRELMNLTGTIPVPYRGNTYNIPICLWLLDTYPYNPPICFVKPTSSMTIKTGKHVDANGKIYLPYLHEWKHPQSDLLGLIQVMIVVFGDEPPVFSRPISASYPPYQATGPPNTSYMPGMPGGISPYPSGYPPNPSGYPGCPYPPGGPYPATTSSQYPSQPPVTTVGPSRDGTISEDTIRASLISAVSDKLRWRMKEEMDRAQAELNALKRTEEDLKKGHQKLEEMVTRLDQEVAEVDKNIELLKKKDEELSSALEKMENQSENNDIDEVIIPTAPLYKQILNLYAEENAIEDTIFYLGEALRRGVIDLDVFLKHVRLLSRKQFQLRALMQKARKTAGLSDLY
Sequence of Tyrosyl-DNA phosphodiesterase 1 (Homo sapiens) (Q9NUW8 whole entry, looked up): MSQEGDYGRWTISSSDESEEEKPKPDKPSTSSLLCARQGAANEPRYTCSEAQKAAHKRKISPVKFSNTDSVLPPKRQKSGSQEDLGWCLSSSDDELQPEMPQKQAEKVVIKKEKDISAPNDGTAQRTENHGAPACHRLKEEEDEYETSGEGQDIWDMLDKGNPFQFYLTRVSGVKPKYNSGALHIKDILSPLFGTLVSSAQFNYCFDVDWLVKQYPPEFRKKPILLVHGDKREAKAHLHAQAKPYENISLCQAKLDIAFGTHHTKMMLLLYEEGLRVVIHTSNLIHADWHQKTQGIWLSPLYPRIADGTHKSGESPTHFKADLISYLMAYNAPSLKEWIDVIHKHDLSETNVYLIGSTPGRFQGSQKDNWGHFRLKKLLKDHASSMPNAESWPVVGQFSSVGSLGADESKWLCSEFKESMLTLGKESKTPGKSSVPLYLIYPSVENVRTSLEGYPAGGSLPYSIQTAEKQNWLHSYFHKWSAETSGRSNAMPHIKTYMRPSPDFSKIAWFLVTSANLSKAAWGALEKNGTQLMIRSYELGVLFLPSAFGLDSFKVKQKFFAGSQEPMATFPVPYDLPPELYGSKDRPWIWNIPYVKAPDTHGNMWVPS

For the compound `Oc1[nH]c2ccccc2c1N=Nc1ccccc1F`, the Potency entry in assay [1], in assay [2], in assay [3] and in assay [4] was “inactive” throughout. In addition, the Potency in assay [5] was 11.2 µM (active).

`CCCCc1c(C)nc2ccccc2c1SCCC#N`: the Potency result in assay [1] and in assay [2] was “inactive” in each case. Moreover, the activity change, negative = inhibition in assay [4] was -10% [at 30.8 µM].

Consider `Cc1ccc(N2CC(NC(=O)C(=O)c3c[nH]c4ccccc34)CC2=O)cc1C` (stereo not given), for which the Potency entry in assay [1], in assay [2] and in assay [4] was “inactive” throughout.

With `Nc1ccc2c(O)cc(S(=O)(=O)O)cc2c1`, the Potency in assay [1] is 4.26 µM (active). Also, the Potency result in assay [2], in assay [3], in assay [4] and in assay [5] was “inactive” in each case.

In the case of `CCc1ccc[n+](-c2[nH]c(=O)sc2/C=N/NC([S-])=Nc2ccccc2)c1`, the Potency in assay [6] is 14.6 µM (active); in assay [5] it was 50.1 µM (active). Also, the Potency entry in assay [1], in assay [2], in assay [3] and in assay [4] was “inactive” throughout.

With `CCOc1ccc(NC2c3ccccc3C(=O)N2Cc2ccco2)cc1` (stereo not given), the Potency result in assay [1], in assay [2], in assay [3], in assay [4] and in assay [5] was “inactive” each time.

In the case of `CN(Cc1ccccc1)c1nc(-c2ccc(F)cc2)cc(C(F)(F)F)n1`, the Potency was 28.2 µM (active) in assay [7] and 0.0849 µM (active) in assay [3]. In addition, the Potency entry in assay [1], in assay [2], in assay [4] and in assay [5] was “inactive” in each case.

Regarding `COc1ccc(C2CC(=O)Oc3cc(C)c(Cl)cc32)cc1` (stereo not given), the Potency result in assay [1], in assay [2] and in assay [4] was “inactive” each time.

Turning to `COc1ccc(N2CCN(CC(O)COc3ccc(C(C)C)c(C)c3)CC2)cc1` (stereo not given), the Potency entry in assay [1], in assay [2], in assay [3], in assay [4] and in assay [5] was “inactive” throughout.

Regarding `Cc1cc(C)c2c(CN3CCCCC3C)cc(=O)oc2c1` (stereo not given), the Potency result in assay [1] and in assay [2] was “inactive” throughout. For the same compound, the activity change, negative = inhibition in assay [4] is -3.91% [at 30.8 µM].

Regarding `CCN(CC)CC#CCOC(c1ccccc1)c1ccccc1`, the Potency entry in assay [1], in assay [2], in assay [4] and in assay [5] was “inactive” throughout. For the same compound, the Potency in assay [3] is 37.9 µM (active).

In the case of `COc1ccccc1NC(=O)Cc1ccc(-c2ccccc2)cc1`, the Potency result in assay [1], in assay [2], in assay [3] and in assay [5] was “inactive” each time.

Consider `O=C1COc2ccc(C(=O)COC(=O)c3ccc4ccccc4n3)cc2N1`, for which the Potency in assay [1] was 75.7 µM (active). The Potency result in assay [2], in assay [3], in assay [4] and in assay [5] was “inactive” throughout.

Take `CCCCn1nnnc1C(c1cc2ccccc2o1)N1CCCC1` (stereo not given): the Potency result in assay [1], in assay [2] and in assay [4] was “inactive” throughout.

`CCOC(=O)c1cc2c(=O)n3ccccc3nc2n(C(C)C)c1=NC(=O)c1cc2ccccc2o1`: the Potency in assay [1] was 75.7 µM (active). For the same compound, the Potency entry in assay [2], in assay [3], in assay [4] and in assay [5] was “inactive” in each case.

Take `O=S(=O)(c1ccc(Br)c2ccccc12)N1CCCC1`: the Potency entry in assay [1], in assay [2], in assay [3] and in assay [5] was “inactive” throughout.

Regarding `CCOc1ccc(-c2cccc(NC(=O)c3ccco3)c2)nn1`, the Potency entry in assay [1], in assay [2], in assay [4] and in assay [5] was “inactive” each time. Further, the Potency in assay [3] is 84.9 µM (active).

With `COc1ccc2ccccc2c1C(O)c1nccn1C` (stereo not given), the Potency in assay [6] is 8.19 µM (active). Besides, the Potency entry in assay [1], in assay [2], in assay [3] and in assay [4] was “inactive” in each case.

Consider `C=C(C)Cn1c(C)cc(C)c(S(=O)(=O)c2ccccc2C)c1=O`, for which the Potency result in assay [1] and in assay [2] was “inactive” in each case. Besides, the activity change, negative = inhibition in assay [4] is -6.66% [at 30.8 µM].

As to `CCn1nc(C)c(C(=O)Nc2cc(Oc3ccc(Cl)cc3)cc([N+](=O)[O-])c2)c1C`, the Potency entry in assay [1], in assay [2], in assay [3], in assay [4] and in assay [5] was “inactive” each time.

Turning to `CCN(CC(=O)NCc1cccs1)C(=O)c1ccc(S(=O)(=O)Nc2ccccc2)cc1`, the Potency entry in assay [1], in assay [2], in assay [3], in assay [4] and in assay [5] was “inactive” in each case.

`Cc1ccc(-n2nc3c(=O)n(CCCC(=O)NCc4ccc(F)cc4)nc(C)c3c2C)cc1`: the Potency entry in assay [1], in assay [2], in assay [4] and in assay [5] was “inactive” each time. The outcome in assay [3] is “inactive [at 12.7 µM]”.

Take `COc1ccc(C2CC(=O)Oc3ccc(OC)cc32)cc1` (stereo not given): the Potency entry in assay [1] and in assay [2] was “inactive” in each case. The activity change, negative = inhibition in assay [4] is -2.08% [at 30.8 µM].

`O=C(c1ccccc1Br)N(Cc1ccco1)Cc1ccco1`: the Potency entry in assay [1], in assay [2], in assay [3], in assay [4] and in assay [5] was “inactive” in each case.

`O=C1C=C(c2ccccc2Oc2ccccc2)C[C@@H](c2ccc3c(c2)OCO3)C1`: the Potency entry in assay [1], in assay [2], in assay [3], in assay [4] and in assay [5] was “inactive” each time.

`CCN(CC)CCOC(=O)c1ccc(NC(=O)c2nn(-c3ccc(C)cc3)c(=O)c3c2c2ccccc2n3C)cc1`: in assay [1], the Potency was 42.6 µM (active). In addition, the Potency entry in assay [2], in assay [4] and in assay [5] was “inactive” each time. In addition, in assay [3], the outcome was “inactive [at 12.7 µM]”.

As to `COc1ccccc1N(C)c1cc2c(c3c1ccn3C)C1CCC2O1` (stereo not given), the Potency entry in assay [1], in assay [2] and in assay [4] was “inactive” in each case.

For `COc1cc([N+](=O)[O-])ccc1-c1ccc(/C=C2\C(=O)ON=C2c2ccccc2)o1`, the results for the Potency in assay [8] and in assay [1] were 3.16 µM (active) and 19 µM (active), respectively. Moreover, the Potency entry in assay [2], in assay [3], in assay [4] and in assay [5] was “inactive” each time.
